The entries come from a sample that favours hits as a whole.
Hedgehog inh: Sonic Hedgehog pathway inhibition; Shh-LIGHT2 Gli-luciferase reporter, 30 h; inhibition, % (no concentration beside the values); 22,000 tested, 2.1% active; AID 2313;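 active = mean inhibition across valid replicates above about 65%, limit read from the data; inconclusive = mean under the limit, yet half or more replicates past it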;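 also: pathway switched on by Shh-conditioned medium diluted 1 in 25 in low serum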
MITF inh: blocks MITF activity. TRPM1 promoter luciferase, luminescence, 24 h. inhibition, % (concentration not given with the values). 37,000 tested, 0.28% active. AID 2240; in the data active = inhibition above about 85%; inconclusive = no clear call, values can overlap the other calls; inactive = below about 68%;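 also: human melanocyte line stably carrying TRPM1 promoter luciferase reporter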
A number is an active result; n = inactive; u = inconclusive; x = no result shown.

SMILES | Hedgehog inh | MITF inh
COc1ccc([N+](=O)[O-])cc1NC(=O)CCN1CCN(c2ccccc2OC)CC1 | x | n
CN1C(=O)[C@@]2(Cc3ccccc3)SSS[C@]1(CO)C(=O)N2C | 70 | 91
Cc1ccc(S(=O)(=O)N(C)C[C@@H]2Oc3ccc(NC(=O)Nc4ccc(C(F)(F)F)cc4)cc3C(=O)N([C@H](C)CO)C[C@@H]2C)cc1 | n | n
CC1(C)CC(=O)c2c([nH]c(-c3ccccc3)c2-c2ccccc2)C1 | n | n
Cc1cc(C(=O)Nc2cccc3c2O[C@@H](CN(C)S(=O)(=O)c2ccc(Cl)cc2)[C@@H](C)CN([C@H](C)CO)C3=O)n(C)n1 | 78 | n
O=C(CSc1nnc(-c2cccnc2)n1-c1ccccc1)NCc1ccccc1 | n | n
C[C@@H]1CN([C@H](C)CO)C(=O)c2cccc(NC(=O)Nc3ccc(F)cc3)c2O[C@H]1CN(C)S(=O)(=O)c1ccccc1 | n | n
O=C(CCSc1nc2ccccc2o1)N1CCOCC1 | x | n
Cc1ccc(S(=O)(=O)N(C)C[C@@H]2Oc3c(NC(=O)C4CCCCC4)cccc3C(=O)N([C@@H](C)CO)C[C@H]2C)cc1 | n | n
C[C@H]1CN([C@@H](C)CO)C(=O)c2cccc(NC(=O)Nc3ccc(F)cc3)c2O[C@H]1CN(C)S(=O)(=O)c1ccc(Cl)cc1 | 108 | n
CC(C)C1Cc2c(sc3nc(SCC(=O)Nc4ccc(Cl)cc4Cl)nc(N)c23)CO1 (stereo unspecified) | x | n
N#CCC(=O)N=Cc1ccc(Cl)cc1Cl | n | n
Nc1nnc(SCc2cccnc2)s1 | x | n
N#Cc1cccc(CSc2nnc(SCc3cccc(C#N)c3)s2)c1 | 68 | n
CCOC(=O)N1CCc2c(sc3ncn(Cc4ccc(Cl)cc4)c(=O)c23)C1 | 95 | n
N#Cc1cc2c(OCC(O)CN3CCN(C(c4ccccc4)c4ccccc4)CC3)cccc2[nH]1 (stereo unspecified) | 103 | 99
CC1(C)CC(=O)C=C(Sc2nc3ccccc3o2)C1 | 87 | n
O=C1N(c2cccc(Cl)c2)C(=Nc2cccc(Cl)c2)SC12CC2 | n | n
N=c1ncn(Cc2ccccc2)c2nc(SCC(=O)O)[nH]c12 | x | n
COC(=O)c1ccccc1NC(=O)c1ccc(NS(=O)(=O)c2cccc3cccnc23)cc1 | x | n
Cc1cc(C)c2nc(-c3ccccn3)cc(C(=O)NCc3ccc(S(N)(=O)=O)cc3)c2c1 | x | n
COc1ccc(Oc2ccc(NC(=O)C(C)N3C(=O)C4C5C=CC(C6CC56)C4C3=O)cc2)cc1 (stereo unspecified) | x | n
CNc1[nH]cnc(=S)c1N | n | n
Cc1ccc(C(=O)Oc2cc(C)cc(OC(=O)c3ccc(C)cc3)c2)cc1 | n | n
CCc1c(O)nc(SCC(=O)Nc2ccc(C(C)=O)cc2)[nH]c1=O | x | n
SMILES | Hedgehog inh | MITF inh
OCCN1CCN(CCCN2c3ccccc3Sc3ccc(C(F)(F)F)cc32)CC1 | u | n
O=C1c2ccccc2C(=O)N1CN(C(=O)C(F)(F)F)c1ccc(Cl)cc1 | n | n
COc1c(Cl)cc(C(=O)Nc2sc3c(c2C(=O)NC2CCS(=O)(=O)C2)CCC(C)C3)cc1Cl (stereo unspecified) | x | n
COc1cccc([C@H]2C(C#N)=C(N)C(C#N)(C#N)C3=CCC(C)C[C@@H]32)c1 (stereo partly specified) | n | n
C[C@@H]1CN([C@@H](C)CO)C(=O)Cc2cc(NC(=O)Nc3ccc(C(F)(F)F)cc3)ccc2O[C@@H]1CN(C)C(=O)Nc1ccc2c(c1)OCO2 | 82.6 | n
Cc1c(S(=O)(=O)c2ccc(Cl)cc2)csc1C(=O)N(c1ccccc1)S(C)=O (stereo unspecified) | 88 | n
C[C@@H]1CN([C@H](C)CO)C(=O)c2cccc(NC(=O)Nc3ccc(C(F)(F)F)cc3)c2O[C@@H]1CN(C)S(=O)(=O)c1ccc(Cl)cc1 | n | n
CC(=O)OC[C@H]1O[C@@H](Oc2cc(OC(C)=O)c3c(=O)cc(-c4ccc(OC(C)=O)cc4)oc3c2)[C@H](OC(C)=O)[C@@H](OC(C)=O)[C@@H]1OC(C)=O | 64.7 | n
COc1ccc(NC(=O)c2cc(-c3ccccn3)nc3c(C)cc(C)cc23)c([N+](=O)[O-])c1 | x | 87
Cc1oc(-c2ccc3c(c2)OCCO3)cc1C(=O)NCC(=O)O | x | 86
CCC(=O)OCC(=O)[C@@]1(OC(=O)CC)[C@H](C)CC2C3C([C@@H](O)C[C@@]21C)[C@@]1(C)C=CC(=O)C=C1C[C@H]3Cl (stereo partly specified) | 68 | n

Compound activity deposited in PubChem BioAssay by Broad Institute.
